# Test results as given in PubChem BioAssay.
# The source made the active and inactive calls. Unless noted, how the calls were made is not given here.
# Columns and labels:
# [1] = anti-His antibody binders, primary screen, artefact control for SMM control protein annotation, biochemical, small-molecule microarray, 635 nm fluorescence (AID 1128); details: anti-His Alexa647 antibody binding, higher = more signal;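 further: score merges feature fluorescence with signal-to-noise for each printed compound spot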
# [2] = test system: Human papillomavirus type 1a E7 protein (residues 1-88); test: HPV1a E7 small-molecule binders, primary screen, biochemical, small-molecule microarray, residues 1-88, 635 nm (AID 1129); details: small-molecule microarray binding, fluorescence 635 nm; higher = more signal
# [3] = target: Focal adhesion kinase 1 (Homo sapiens) (UniProt Q05397); test: small-molecule microarray binders of FAK, primary screen, biochemical, 635/667 nm fluorescence, BSA, DTT (AID 1130); details: PTK2 binding, 635 nm fluorescence, higher = more signal;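 further: composite of spot emission at 667 nm and signal to noise over triplicate slides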
# Sequence of Focal adhesion kinase 1 (Homo sapiens) (Q05397 whole entry, looked up): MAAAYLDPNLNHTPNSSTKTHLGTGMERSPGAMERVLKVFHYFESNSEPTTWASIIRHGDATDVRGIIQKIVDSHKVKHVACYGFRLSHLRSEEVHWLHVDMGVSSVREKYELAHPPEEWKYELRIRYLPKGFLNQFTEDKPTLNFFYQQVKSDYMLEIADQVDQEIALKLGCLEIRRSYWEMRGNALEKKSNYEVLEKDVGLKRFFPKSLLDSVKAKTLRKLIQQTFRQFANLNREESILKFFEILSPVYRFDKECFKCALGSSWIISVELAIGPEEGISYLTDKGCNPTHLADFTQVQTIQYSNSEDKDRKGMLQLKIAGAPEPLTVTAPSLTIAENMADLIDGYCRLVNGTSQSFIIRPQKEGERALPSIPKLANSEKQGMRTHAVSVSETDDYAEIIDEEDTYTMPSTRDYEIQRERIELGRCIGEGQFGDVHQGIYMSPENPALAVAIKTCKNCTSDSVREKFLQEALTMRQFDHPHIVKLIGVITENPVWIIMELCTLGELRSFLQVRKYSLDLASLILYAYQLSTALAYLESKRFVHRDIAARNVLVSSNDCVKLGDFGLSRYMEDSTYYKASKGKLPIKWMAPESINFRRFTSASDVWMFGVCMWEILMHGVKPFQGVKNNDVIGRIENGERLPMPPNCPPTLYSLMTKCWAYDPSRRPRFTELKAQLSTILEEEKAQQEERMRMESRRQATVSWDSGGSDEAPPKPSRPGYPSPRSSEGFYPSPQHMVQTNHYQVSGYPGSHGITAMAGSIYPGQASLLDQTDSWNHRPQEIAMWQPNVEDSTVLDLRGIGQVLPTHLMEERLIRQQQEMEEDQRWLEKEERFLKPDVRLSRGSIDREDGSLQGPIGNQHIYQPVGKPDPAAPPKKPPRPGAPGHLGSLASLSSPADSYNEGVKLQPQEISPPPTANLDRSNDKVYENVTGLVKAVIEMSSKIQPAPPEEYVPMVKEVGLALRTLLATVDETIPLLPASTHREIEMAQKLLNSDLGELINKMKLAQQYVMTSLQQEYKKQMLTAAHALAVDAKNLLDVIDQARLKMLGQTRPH
# [4] = test system: Fibrinogen (Alexa647-labelled); test: fibrinogen binders on compound microarrays, profiling panel, artefact control for SMM control-protein annotation, biochemical, small-molecule microarray, 635/667 nm fluorescence (AID 1131); details: fibrinogen-A647 binding fluorescence, higher = more signal;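 further: z-score merges 667 nm fluorescence with per-spot signal-to-noise over triplicate slides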
# [5] = target: Follistatin (Homo sapiens) (UniProt P19883); test: follistatin binders on small-molecule microarrays, primary screen, biochemical, small-molecule microarray, 635/667 nm fluorescence (AID 1132); details: FST binding, 635 nm fluorescence, higher = more signal
# Sequence of Follistatin (Homo sapiens) (P19883 whole entry, looked up): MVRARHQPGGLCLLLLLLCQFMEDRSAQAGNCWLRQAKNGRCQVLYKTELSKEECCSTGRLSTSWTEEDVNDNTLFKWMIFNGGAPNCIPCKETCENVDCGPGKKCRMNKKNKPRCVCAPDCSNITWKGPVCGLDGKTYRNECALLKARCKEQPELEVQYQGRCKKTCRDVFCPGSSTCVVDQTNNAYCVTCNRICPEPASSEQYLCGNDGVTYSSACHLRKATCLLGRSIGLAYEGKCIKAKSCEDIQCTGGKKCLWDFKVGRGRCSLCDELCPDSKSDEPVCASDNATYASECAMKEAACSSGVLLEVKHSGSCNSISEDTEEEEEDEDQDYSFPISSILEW
# [6] = target: Fibroblast growth factor 2 (Homo sapiens) (UniProt P09038); test: FGF2 binders on small-molecule microarrays, primary screen, biochemical, small-molecule microarray, 635/667 nm fluorescence (AID 1133); details: small-molecule microarray binding, FGF2, fluorescence 635/667; higher = more signal
# Sequence of Fibroblast growth factor 2 (Homo sapiens) (P09038 whole entry, looked up): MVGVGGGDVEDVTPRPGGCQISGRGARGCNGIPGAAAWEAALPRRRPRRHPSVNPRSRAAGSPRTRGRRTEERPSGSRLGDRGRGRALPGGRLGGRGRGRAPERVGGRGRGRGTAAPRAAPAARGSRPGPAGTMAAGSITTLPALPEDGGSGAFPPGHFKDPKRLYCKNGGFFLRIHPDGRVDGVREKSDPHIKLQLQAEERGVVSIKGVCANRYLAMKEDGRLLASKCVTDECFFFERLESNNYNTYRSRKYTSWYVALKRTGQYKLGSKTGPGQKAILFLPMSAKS
# [7] = mitochondrial membrane potential change in A549 cells, profiling panel, cell-based, JC-1 fluorescence, basal, 24 h, 100 nL (AID 1138); details: higher = more signal;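 further: A549 lung adenocarcinoma cells under basal conditions with no added stimulus; test concentration not given here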
# [8] = test system: Lefty1; test: Lefty1 binders on small-molecule microarrays, primary screen, biochemical, small-molecule microarray, 635/667 nm fluorescence (AID 1139); details: small-molecule microarray binding, fluorescence 635/667; higher = more signal
# [9] = test system: wheat germ agglutinin (Triticum aestivum), Alexa647-labelled; test: wheat germ agglutinin binders on compound microarrays, profiling panel, artefact control for SMM control-protein annotation, biochemical, small-molecule microarray, 635/667 nm fluorescence (AID 1140); details: WGA-A647 binding, 635 nm fluorescence, higher = more signal;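 further: score merges 667 nm feature emission with signal to noise over triplicate slides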
# [10] = target: Luciferin 4-monooxygenase (Photinus pyralis) (UniProt P08659); test: firefly luciferase enzyme inhibitors, primary screen, biochemical, luminescence, purified enzyme, 2006 set (AID 1141); details: SteadyGlo luminescence, 30 min, higher = more signal, called active from +8 up or from −8 down;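 further: cell-free assay with purified firefly luciferase at 100 ng per well in PBS; test concentration not given here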
# Sequence of Luciferin 4-monooxygenase (Photinus pyralis) (P08659 whole entry, looked up): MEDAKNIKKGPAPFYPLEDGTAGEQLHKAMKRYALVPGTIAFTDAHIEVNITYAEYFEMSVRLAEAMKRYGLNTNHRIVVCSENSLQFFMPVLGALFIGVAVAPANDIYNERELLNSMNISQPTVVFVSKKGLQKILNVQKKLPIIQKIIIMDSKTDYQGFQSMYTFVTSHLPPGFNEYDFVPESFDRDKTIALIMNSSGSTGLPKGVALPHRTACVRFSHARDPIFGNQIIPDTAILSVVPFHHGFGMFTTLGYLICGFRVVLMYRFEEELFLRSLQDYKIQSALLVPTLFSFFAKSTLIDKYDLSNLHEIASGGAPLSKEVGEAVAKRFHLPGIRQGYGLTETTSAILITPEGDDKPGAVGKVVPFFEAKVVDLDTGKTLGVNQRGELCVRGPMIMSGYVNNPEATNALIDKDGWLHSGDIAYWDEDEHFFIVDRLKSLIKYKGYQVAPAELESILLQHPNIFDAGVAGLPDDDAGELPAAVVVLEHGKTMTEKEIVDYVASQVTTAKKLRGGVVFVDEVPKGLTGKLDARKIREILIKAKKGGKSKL
# [11] = test system: Wnt5a (protein binding on small-molecule microarray); test: Wnt5a binders on small-molecule microarray, primary screen, biophysical, 635/667 nm fluorescence (AID 1142); details: 635 nm fluorescence, higher = more signal;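 further: fluorescence read at 667 nm with signal to noise per printed feature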
# [12] = cell viability in Huh7 cells, primary screen, cytotoxicity control for HCV replication inhibitor project, CellTiter-Glo luminescence, basal, 48 h (AID 1143); details: Huh7 HCV replicon, higher = more signal, called active from +8 up or from −8 down;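 further: Huh7 hepatoma cells carrying a hepatitis C replication reporter with no stimulus; test concentration not given here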
# [13] = P. aeruginosa biofilm formation inhibitors, primary screen, PAO1 strain, BacTiter-Glo luminescence, LB-PBS (AID 1144); details: 12 h, higher = more signal
# [14] = CREB reporter modulators without forskolin, primary screen, cell-based, PC12, CRE-LacZ reporter, unstimulated (AID 1145); details: no forskolin, luminescence, 4.5 h, higher = more signal, called active from +8 up or from −8 down
# [15] = CREB reporter modulators under forskolin, primary screen, cell-based, PC12, CRE-LacZ reporter, forskolin-stimulated (AID 1146); details: luminescence, 4.5 h, higher = more signal, called active from +8 up or from −8 down;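 further: PC12 cells with 6xCRE LacZ reporter stimulated by forskolin 10 µM; beta-galactosidase reporter signal reflecting CREB driven transcription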
# [16] = target: Streptavidin (Streptomyces avidinii) (UniProt P22629); test: streptavidin binders on small-molecule microarray, primary screen, artefact control for SMM compound annotation, biophysical, 635/667 nm fluorescence (AID 1147); details: streptavidin binding, higher = more signal;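 further: signal reflects streptavidin binding to arrayed compounds as a control protein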
# Sequence of Streptavidin (Streptomyces avidinii) (P22629 whole entry, looked up): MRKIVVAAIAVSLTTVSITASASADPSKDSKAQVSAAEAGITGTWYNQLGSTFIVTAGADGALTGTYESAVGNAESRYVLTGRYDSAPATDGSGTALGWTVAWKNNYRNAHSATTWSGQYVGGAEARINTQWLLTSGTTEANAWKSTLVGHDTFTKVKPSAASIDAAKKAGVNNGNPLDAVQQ
# [17] = small-molecule binders of probe aInhba, primary screen, biochemical, small-molecule microarray, 635/667 nm fluorescence (AID 1148); details: higher = more signal;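 further: score merges 667nm spot fluorescence with signal-to-noise for antibody binding to printed compounds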
# [18] = target: Torsin-1A (Homo sapiens) (UniProt O14656); test: torsin A binders from cell lysate, primary screen, small-molecule microarray, wild-type, 635/667 nm (AID 1149); details: COS7 hTOR1A-WT lysate, 635 nm fluorescence, higher = more signal
# Sequence of Torsin-1A (Homo sapiens) (O14656 whole entry, looked up): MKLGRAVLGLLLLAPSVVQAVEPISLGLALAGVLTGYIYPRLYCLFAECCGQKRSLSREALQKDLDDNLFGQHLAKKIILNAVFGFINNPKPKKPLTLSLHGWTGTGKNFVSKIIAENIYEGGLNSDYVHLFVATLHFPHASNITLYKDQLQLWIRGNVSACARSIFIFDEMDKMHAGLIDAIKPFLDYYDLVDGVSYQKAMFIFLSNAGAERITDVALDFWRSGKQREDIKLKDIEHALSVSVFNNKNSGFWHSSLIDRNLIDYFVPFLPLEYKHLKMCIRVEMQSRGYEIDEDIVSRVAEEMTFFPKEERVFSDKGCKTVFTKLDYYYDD
# [19] = target: Torsin-1A (Homo sapiens) (UniProt O14656); test: small-molecule binders of mutant TOR1A in lysate, primary screen, cell lysate, small-molecule microarray, COS7 lysate, 635/667 nm fluorescence (AID 1150); details: COS7 hTOR1A mutant lysate, 635 nm fluorescence, higher = more signal;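 further: score pools 667 nm emission and signal to noise measuring lysate protein binding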
# [20] = test system: Sonic hedgehog protein (Shh); test: small-molecule binders of Shh protein, primary screen, biochemical, small-molecule microarray, 635/667 nm fluorescence (AID 1151); details: small-molecule microarray binding, 635 nm fluorescence; higher = more signal;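 further: Shh protein binding to compounds spotted on small-molecule microarray slides; score combines spot fluorescence intensity with signal-to-noise across triplicate slides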
SMILES,composite z-score [1],composite z-score [2],composite z-score [3],composite z-score [4],composite z-score [5],composite z-score [6],z-score [7],composite z-score [8],composite z-score [9],z-score [10],composite z-score [11],z-score [12],z-score [13],z-score [14],z-score [15],composite z-score [16],composite z-score [17],composite z-score [18],composite z-score [19],composite z-score [20]
C=C(CCCC)/C(=C/C[C@@H](OC(=O)c1ccncc1)c1ccc(CO)o1)c1cnc2ccccc2c1,1.24,0.723,1.64,0.878,1.46,1.69,0.146,1.65,1.22,-3.5 (inactive),0.209,-1.47 (inactive),-1.26 (inactive),2.38 (inactive),0.176 (inactive),1.39,0.461,1.42,1.07,2.18
N#Cc1ccc(NN2C(C(O)CCc3ccccc3)C=CC3C(=O)N(c4ccccc4)C(=O)C32)cc1 (stereo not given),1.31,1.08,0.945,0.846,0.353,-0.431,-0.3,-0.85,1.34,-0.98 (inactive),0.135,-0.843 (inactive),-1.07 (inactive),-0.905 (inactive),-0.259 (inactive),0.79,0.194,-0.0047,0.985,-0.0548
CO[C@H]1O[C@H](CO)[C@@H](OC(=O)Nc2ccc3c(c2)OCO3)[C@H](OC(=O)Nc2ccccc2)[C@@H]1OC(=O)Nc1ccccc1,1.79,1.22,1.02,0.968,1.41,1.83,0.187,0.823,0.497,-0.899 (inactive),0.743,-3.5 (inactive),-0.22 (inactive),0.605 (inactive),-1.49 (inactive),0.327,0.0398,0.491,1.09,1.12
CC1CC/C=C\[C@H]2OC34C=CCN(Cn5nnc6ccccc65)C(=O)[C@H]3N(C(C)CO)C(=O)[C@@H]4C2C(=O)O1 (stereo not given in full),0.52,-1.01,-0.305,-0.559,-0.491,-1.01,0.417,-0.328,-0.462,-0.223 (inactive),-0.501,0.349 (inactive),-0.182 (inactive),-1.03 (inactive),-0.542 (inactive),-0.465,-0.0675,-0.276,-1,-0.362
COCCOC(=O)N1C(=O)[C@@]2(c3cc(C#CCC(C(=O)OC)C(=O)OC)ccc31)[C@H](c1ccccc1OCCO)N1[C@H](c3ccccc3)[C@H](c3ccccc3)OC(=O)[C@H]1[C@@H]2C(=O)N1CCCCCCC1,1.75,1.18,0.384,0.744,1.51,1.05,-0.729,1.55,0.529,0.406 (inactive),1.16,-1.66 (inactive),-0.129 (inactive),-0.329 (inactive),0.0965 (inactive),2.45,0.628,1.29,0.96,1.66
COCCOC(=O)N1C(=O)[C@@]2(c3cc(C#CCNC(N)=O)ccc31)[C@H](c1ccccc1OCCO)N1[C@H](c3ccccc3)[C@H](c3ccccc3)OC(=O)[C@H]1[C@@H]2C(=O)NC[C@H](O)c1ccccc1,1.06,1.2,0.499,0.943,1.28,0.472,-1.31,0.688,0.832,0.311 (inactive),0.439,-0.429 (inactive),-0.209 (inactive),-1 (inactive),0.172 (inactive),0.903,-0.0375,0.834,0.525,1.87
CCCC=C(CCC)[C@@H](NC(=O)c1ccc(C(F)(F)F)cc1)c1ccccc1,0.81,0.788,0.0363,0.0538,0.0643,-0.764,-2.54,0.0969,0.352,1.2 (inactive),-0.191,-3.91 (inactive),-0.383 (inactive),0.962 (inactive),-0.0536 (inactive),0.233,0.208,0.518,0.199,-0.634
C=CCC(OC(C)=O)[C@@H]1[C@@H](N(Cc2ccc(-c3cccc(C(F)(F)F)c3)o2)C(=O)Cc2ccc(F)cc2)c2cc(OCCCO)ccc2N1C(=O)c1ccc(-c2ccccc2)cc1 (stereo not given in full),-0.656,-0.922,-0.131,-0.531,0.16,-0.246,1.74,-0.173,0.294,-0.306 (inactive),-0.206,-0.072 (inactive),-0.581 (inactive),0.6 (inactive),0.875 (inactive),0.0628,-0.157,-0.53,-0.253,0.475
CCc1cccc(NC(=O)O[C@H]2[C@H](OC(=O)Nc3ccccc3)[C@@H](OC(=O)Nc3ccccc3)[C@@H](OC)O[C@@H]2CO)c1,0.51,1.29,0.497,0.978,1.4,0.786,-1.47,0.937,0.966,0.846 (inactive),0.73,-5.6 (inactive),-0.944 (inactive),0.344 (inactive),-1.9 (inactive),0.39,0.0785,2.73,0.896,1.72
[N-]=[N+]=NCc1ccccc1C[C@]1(C(=O)N2CCCCC2)N=C(c2ccc(OCCCO)cc2)O[C@H]1c1ccccc1CN=[N+]=[N-],0.538,1.21,0.652,0.947,1.04,-0.369,-0.0989,0.453,0.59,-1.02 (inactive),0.129,-4.48 (inactive),0.447 (inactive),1.88 (inactive),0.102 (inactive),0.995,0.233,0.064,0.741,-0.0292
